Entries with a potency or affinity are not part of this list.
Legend:
Klebsiella pneumoniae = conditions: Concentration 32 ug.mL-1;; ASSAY_TEST Inhibition of Bacterial Growth; detection method Absorption (OD600); MEDIA CAMHB; plate type 384well; NBS; CORNING #3640; time 18 hr
Candida albicans = conditions: Concentration 32 ug.mL-1; ASSAY_TEST Inhibition of Fungal Growth; detection method Absorption (OD530)
Cryptococcus neoformans = conditions: Concentration 32 ug.mL-1; ASSAY_TEST Inhibition of Fungal Growth; detection method Resazurin; Absorption (OD600-OD570); plate type 384well; NBS; CORNING #3640

Compound: O=c1c2nnc(-c3cccc([N+](=O)[O-])c3)n2ccn1-c1ccc(F)cc1
- Inhibition (Klebsiella pneumoniae): 11.79%
- Inhibition (Candida albicans): 5.6%
- Inhibition (Cryptococcus neoformans): -10.38%

Compound: COc1cccc(-n2ccn3c(SCC(=O)c4c[nH]c5ccc(OC)cc45)nnc3c2=O)c1
- Inhibition (Klebsiella pneumoniae): 12.06%
- Inhibition (Candida albicans): 5.77%
- Inhibition (Cryptococcus neoformans): -34.12%

Compound: O=c1c2sccc2n2c(=O)n(Cc3ccccc3F)nc2n1Cc1cccs1
- Inhibition (Klebsiella pneumoniae): -1.85%
- Inhibition (Candida albicans): 38.88%
- Inhibition (Cryptococcus neoformans): -22.09%

Compound: CC(C)Cn1c(=O)c2ccc(C(=O)NC3CCCCC3)cc2n2c(=O)n(CC#N)nc12
- Inhibition (Klebsiella pneumoniae): 10.69%
- Inhibition (Candida albicans): -0.09%
- Inhibition (Cryptococcus neoformans): -19.28%

Compound: Cc1ccc(NC(=O)Cn2nc3ccc(C(=O)NCc4ccccc4)cn3c2=O)c(Br)c1
- Inhibition (Klebsiella pneumoniae): -0.66%
- Inhibition (Candida albicans): 7.92%
- Inhibition (Cryptococcus neoformans): -19.22%

Compound: Cc1ccccc1Oc1nccn2c(=O)n(CC(=O)Nc3ccccc3C(F)(F)F)nc12
- Inhibition (Klebsiella pneumoniae): 15.23%
- Inhibition (Candida albicans): -0.33%
- Inhibition (Cryptococcus neoformans): -11.87%

Compound: Cc1ccc(Oc2nccn3c(=O)n(CC(=O)Nc4cccc(Br)c4)nc23)cc1
- Inhibition (Klebsiella pneumoniae): 11.55%
- Inhibition (Candida albicans): 24.3%
- Inhibition (Cryptococcus neoformans): -18.68%

Compound: O=c1c2sccc2n2c(=O)n(Cc3ccc(Br)cc3)nc2n1Cc1cccs1
- Inhibition (Klebsiella pneumoniae): -4.09%
- Inhibition (Candida albicans): 49.64%
- Inhibition (Cryptococcus neoformans): -28.37%

Compound: CC(C)c1nnc2c(SCC(=O)Nc3ccccc3F)nc3ccccc3n12
- Inhibition (Klebsiella pneumoniae): 10.81%
- Inhibition (Candida albicans): 2.9%
- Inhibition (Cryptococcus neoformans): -27.54%

Compound: COc1cccc(-n2ccn3c(SCC(=O)c4ccc(OC)c(OC)c4)nnc3c2=O)c1
- Inhibition (Klebsiella pneumoniae): 7.59%
- Inhibition (Candida albicans): 4.83%
- Inhibition (Cryptococcus neoformans): -8.41%

From ChEMBL document CHEMBL4513146, “CO-ADD screening of Karazin Kharkiv National University (Ukraine) compounds”
